Assay [1] deals with Aryl hydrocarbon receptor (Homo sapiens) (UniProt P35869). In words: qHTS assay to identify small molecule that activate the aryl hydrocarbon receptor (AhR) signaling pathway (AID 743085).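 Also: HG2L7.5c1 human HepG2 liver cells with stably integrated DRE-driven firefly reporter; series mostly up to about 70 µM; nearly all actives have a fitted effect of over 15% in size.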 The essentials:
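24 h compound exposure, 37C, HepG2-derived HG2L7.5c1 cells with DRE-responsive luciferase. Readouts: fluorescence viability, then luminescence at room temperature after 30 min.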
(In general: qHTS replaces the single test concentration by a dilution series.)

Assay [2] concerns the target Peroxisome proliferator-activated receptor gamma (Homo sapiens) (UniProt P37231). In words: qHTS assay to identify small molecule agonists of the peroxisome proliferator-activated receptor gamma (PPARg) signaling pathway (AID 743094; active = well fitted activation curve with a large enough effect in the signal ratio in the repeat runs, not every such curve was filed as active; the % refers to the signal ratio). The essentials:
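Agonism was assessed in a beta-lactamase reporter system, HEK293H cells with a stably integrated UAS-bla construct under PPARg control; the 17 h treatment at 37C preceded a 1 h room-temperature FRET substrate read.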

Assay [3] shares this target. In words: qHTS assay to identify small molecule antagonists of the peroxisome proliferator-activated receptor gamma (PPARg) signaling pathway (AID 743191; calls by dose curve; also: series mostly up to about 63 µM; nearly all actives have a fitted effect of over 30% in size). The essentials:
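GeneBLAzer PPARg UAS-bla HEK293H cells carrying a UAS-driven beta-lactamase reporter were plated at 3000 cells/well, preincubated 5 h at 37C, then given compound for 17 h at 37C; LiveBLAzer B/G FRET substrate was read after 1 h at room temperature.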

The nature of assay [4]: qHTS assay for small molecule agonists of the antioxidant response element (ARE) signaling pathway (AID 743202; active = well fitted activation curve with a large enough effect in the signal ratio in the repeat runs, not every such curve was filed as active; the % refers to the signal ratio; also: potency is read from the fitted curve at half-maximal effect). The essentials: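 Following a 16 h, 37 C exposure of reporter HepG2 cells (ARE-driven beta-lactamase, 2,000 cells/well) to compounds, FRET substrate was applied for 2 h at room temperature and fluorescence intensity recorded.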
Assay [5] is described as follows: qHTS assay for small molecule agonists of the antioxidant response element (ARE) signaling pathway - cell viability counter screen (AID 743203; calls by dose curve; also: nearly all actives have a fitted effect of over 55% in size; also: potency is read from the fitted curve at half-maximal effect). The essentials: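 ATP content via CellTiter-Glo luminescence served as the viability measure. Cells: ARE-bla HepG2, 2,000 per well. Exposure: 16 hrs, 37C/5% CO2.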
Assay [6] in a line: qHTS assay for small molecule activators of the heat shock response signaling pathway - cell viability counter screen (AID 743209). Also: nearly all actives have a fitted effect of over 50% in size. The essentials:
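Compounds dissolved in DMSO were added to overnight-plated HSE-bla HeLa cells and left 5 h at 37 C. Cell viability was quantified by luminescence using CellTiter-Glo.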

Assay [7] in a line: qHTS assay for small molecule activators of the heat shock response signaling pathway (AID 743210; active = well fitted activation curve with a large enough effect in the signal ratio in the repeat runs, with a control signal flat, not every such curve was filed as active; the % refers to the signal ratio; also: series mostly up to about 63 µM). The essentials: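 Heat shock element–beta-lactamase HeLa reporter cells; qHTS with compounds for 5 h at 37 C; detection by FRET substrate fluorescence after 2.5 h at RT.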
The nature of assay [8]: qHTS assay to identify small molecule agonists of the peroxisome proliferator-activated receptor delta (PPARd) signaling pathway - cell viability counter screen (AID 743211). Also: nearly all actives have a fitted effect of over 55% in size. Also: potency is read from the fitted curve at half-maximal effect. The essentials: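 Luminescent ATP viability assay (CellTiter-Glo, 30 min RT) in UAS-bla HEK293H cells carrying the PPAR delta reporter construct, 3000 cells/well, after a 17 h compound treatment at 37 C.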

In assay [9] the target is Peroxisome proliferator-activated receptor delta (Homo sapiens) (UniProt Q03181). In words: qHTS assay to identify small molecule agonists of the peroxisome proliferator-activated receptor delta (PPARd) signaling pathway (AID 743212; calls by dose curve). A digest of the protocol: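 Beta-lactamase reporter read by fluorescence (LiveBLAzer B/G FRET, 2 h, room temperature). Test agents, in DMSO, incubated at 37 C with PPARd-bla HEK293H cells.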
Sequence of Peroxisome proliferator-activated receptor delta (Homo sapiens) (Q03181 whole entry, looked up): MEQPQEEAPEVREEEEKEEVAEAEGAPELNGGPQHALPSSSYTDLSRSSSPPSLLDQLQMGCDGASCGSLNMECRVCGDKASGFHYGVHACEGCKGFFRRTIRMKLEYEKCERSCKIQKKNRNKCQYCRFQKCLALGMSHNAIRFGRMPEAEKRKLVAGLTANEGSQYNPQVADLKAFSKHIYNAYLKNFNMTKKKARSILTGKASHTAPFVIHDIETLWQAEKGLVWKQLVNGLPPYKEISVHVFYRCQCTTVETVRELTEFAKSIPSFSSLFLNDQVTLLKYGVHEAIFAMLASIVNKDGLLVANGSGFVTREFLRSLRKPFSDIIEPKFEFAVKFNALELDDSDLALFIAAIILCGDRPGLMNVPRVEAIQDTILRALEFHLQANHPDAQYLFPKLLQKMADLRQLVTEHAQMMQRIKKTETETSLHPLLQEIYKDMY

A short description of assay [10]: qHTS assay to identify small molecule antagonists of the peroxisome proliferator-activated receptor delta (PPARd) signaling pathway - cell viability counter screen (AID 743213). Also: nearly all actives have a fitted effect of over 50% in size. The essentials: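 HEK293H cells with the PPARd UAS-bla reporter, co-treated 17 h at 37 C with compounds and L165041 (300 nM final), were lysed with CellTiter-Glo. Luminescence indicated viable cell content.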

Assay [11] deals with Peroxisome proliferator-activated receptor delta (Homo sapiens) (UniProt Q03181). In words: qHTS assay to identify small molecule antagonists of the peroxisome proliferator-activated receptor delta (PPARd) signaling pathway (AID 743215; active = well fitted inhibition curve with a large enough effect in the signal ratio in the repeat runs, not every such curve was filed as active; the % refers to the signal ratio;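 also: cells stimulated with agonist L165041 at 300 nM final during compound exposure; series mostly up to about 62 µM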). The essentials: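 Here, a reporter line (HEK293H, beta-lactamase under a UAS) measures PPARd signaling. Compounds are tested against agonist L165041 at 300 nM final concentration over 17 h at 37 C, with fluorescence read after substrate.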

The target in assay [12] is Bile acid receptor (Homo sapiens) (UniProt Q96RI1). In words: qHTS assay to identify small molecule antagonists of the farnesoid-X-receptor (FXR) signaling pathway (AID 743217; active = well fitted inhibition curve with a large enough effect in the signal ratio in the repeat runs, not every such curve was filed as active; the % refers to the signal ratio). A digest of the protocol: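 Test compounds are pin-transferred onto FXR-bla HEK 293T cells, then chenodeoxycholic acid is added at 50 uM final. After 16 h at 37 °C, LiveBLAzer B/G substrate is applied for 2 h at room temperature and fluorescence read.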
Sequence of Bile acid receptor (Homo sapiens) (Q96RI1 whole entry, looked up): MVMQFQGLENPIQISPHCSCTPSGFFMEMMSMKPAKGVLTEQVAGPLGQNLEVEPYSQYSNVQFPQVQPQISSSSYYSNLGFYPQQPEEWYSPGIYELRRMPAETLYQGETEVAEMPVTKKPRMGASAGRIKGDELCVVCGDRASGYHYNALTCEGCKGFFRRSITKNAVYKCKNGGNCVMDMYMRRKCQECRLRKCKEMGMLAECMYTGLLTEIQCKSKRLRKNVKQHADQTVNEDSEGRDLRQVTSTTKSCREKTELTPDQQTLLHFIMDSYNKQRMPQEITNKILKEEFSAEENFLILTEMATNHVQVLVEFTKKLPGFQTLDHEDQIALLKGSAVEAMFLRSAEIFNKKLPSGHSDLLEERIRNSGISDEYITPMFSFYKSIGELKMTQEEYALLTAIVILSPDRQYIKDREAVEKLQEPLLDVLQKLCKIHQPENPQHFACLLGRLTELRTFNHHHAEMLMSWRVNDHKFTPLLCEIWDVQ

Assay [13] can be described thus: qHTS assay to identify small molecule agonists of the farnesoid-X-receptor (FXR) signaling pathway - cell viability counter screen (AID 743218). Also: nearly all actives have a fitted effect of over 45% in size. Also: potency is read from the fitted curve at half-maximal effect. The essentials: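 Quantitative HTS counter screen measuring ATP-based viability via CellTiter-Glo luminescence in HEK 293T cells carrying a UAS-driven beta-lactamase reporter, after 16 h compound exposure at 37 C.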
Assay [14] deals with Bile acid receptor (Homo sapiens) (UniProt Q96RI1). In words: qHTS assay to identify small molecule agonists of the farnesoid-X-receptor (FXR) signaling pathway (AID 743220; active = well fitted activation curve with a large enough effect in the signal ratio in the repeat runs, not every such curve was filed as active; the % refers to the signal ratio). A digest of the protocol: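 FXR-UAS-bla HEK 293T cells carrying a UAS-driven beta-lactamase reporter were plated for 5 h at 37C/5% CO2, then exposed to DMSO-dissolved Tox21 10K compounds for 16 h at 37C. A LiveBLAzer B/G FRET substrate was loaded for 2 h at room temperature before fluorescence reading.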

Assay [15] can be described thus: qHTS assay to identify small molecule antagonists of the farnesoid-X-receptor (FXR) signaling pathway - cell viability counter screen (AID 743221; active = well fitted cell-killing curve with a large enough effect in the repeat runs, not every such curve was filed as active; also: nearly all actives have a fitted effect of over 50% in size). The essentials: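 In GeneBLAzer FXR-UAS-bla HEK 293T cells stimulated with 50 uM chenodeoxycholic acid (final), compounds acted for 16 h at 37 C. Viability was assessed afterwards by CellTiter-Glo luminescence.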
Assay [16] has as its target Vitamin D3 receptor (Homo sapiens) (UniProt P11473). In words: qHTS assay to identify small molecule agonists of the vitamin D receptor (VDR) signaling pathway (AID 743222; calls by dose curve). The essentials:
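Tox21 cell reporter format: VDR-bla line, 16 h compound exposure in 5% CO2 at 37C, then fluorescence intensity after 2 h with LiveBLAzer B/G FRET substrate.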

For assay [17] the target is unchanged. In words: qHTS assay to identify small molecule antagonists of the vitamin D receptor (VDR) signaling pathway (AID 743223; active = well fitted inhibition curve with a large enough effect in the signal ratio in the repeat runs, not every such curve was filed as active; the % refers to the signal ratio). The essentials: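 Agonist 1alpha,25-dihydroxyvitamin D3 (3 nM in well) was added with each compound to VDR-bla cells preincubated 4 h. Cells stood 16 h at 37C, then FRET substrate 2 h at room temperature; fluorescence intensity recorded.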

Assay [18] can be described thus: qHTS assay to identify aromatase inhibitors - cell viability counter screen (AID 743084).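 Also: cells stimulated with testosterone during compound exposure; nearly all actives have a fitted effect of over 55% in size.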 Also: potency is read from the fitted curve at half-maximal effect.
Assay [19] in a line: qHTS assay to identify small molecule that activate the aryl hydrocarbon receptor (AhR) signaling pathway - cell viability counter screen (AID 743086). Also: nearly all actives have a fitted effect of over 45% in size. Also: potency is read from the fitted curve at half-maximal effect. The essentials:
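HepG2-AhR-luc (HG2L7.5c1) cells, 4000/well, were preincubated 5 h at 37C, exposed to compound in qHTS format for 24 hr at 37C, then given CellTiter-Fluor for 30 min; viability was read as fluorescence in the reporter wells.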

Assay [20] is described as follows: qHTS assay to identify small molecule antagonists of the peroxisome proliferator-activated receptor gamma (PPARg) signaling pathway - cell viability counter screen (AID 743194). Also: nearly all actives have a fitted effect of over 55% in size. Also: potency is read from the fitted curve at half-maximal effect. The essentials: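 PPARg-UAS-bla HEK293H cells were plated, rested 5 h at 37 C, then treated with compounds plus rosiglitazone (50 nM final) for 17 h at 37 C; viability was then read by CellTiter-Glo luminescence after 30 min at room temperature.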

Inconclusive results are not listed. A number with no mark means an inactive call. The source made the active and inactive calls. Unless noted, calls follow the shape of the dose curve; as a rule, active = well fitted curve in the direction sought with a large enough effect in the repeat runs; inconclusive = weak or mixed curves; inactive = no such curve, though single readings can be large; an effect the other way counts as inactive or inconclusive.

Sequence of Vitamin D3 receptor (Homo sapiens) (P11473 whole entry, looked up): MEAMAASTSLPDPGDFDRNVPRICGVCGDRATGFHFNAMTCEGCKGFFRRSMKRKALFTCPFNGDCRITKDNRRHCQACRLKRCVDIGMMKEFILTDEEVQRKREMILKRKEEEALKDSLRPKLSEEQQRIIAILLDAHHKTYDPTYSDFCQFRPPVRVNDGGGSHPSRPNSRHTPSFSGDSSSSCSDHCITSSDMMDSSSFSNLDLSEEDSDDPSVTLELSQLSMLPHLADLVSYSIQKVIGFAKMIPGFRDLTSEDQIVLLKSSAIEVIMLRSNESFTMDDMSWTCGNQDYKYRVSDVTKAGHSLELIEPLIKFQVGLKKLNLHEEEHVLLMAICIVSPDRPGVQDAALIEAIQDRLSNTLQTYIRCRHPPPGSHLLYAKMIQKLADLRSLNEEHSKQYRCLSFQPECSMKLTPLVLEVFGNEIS
Sequence of Peroxisome proliferator-activated receptor gamma (Homo sapiens) (P37231 whole entry, looked up): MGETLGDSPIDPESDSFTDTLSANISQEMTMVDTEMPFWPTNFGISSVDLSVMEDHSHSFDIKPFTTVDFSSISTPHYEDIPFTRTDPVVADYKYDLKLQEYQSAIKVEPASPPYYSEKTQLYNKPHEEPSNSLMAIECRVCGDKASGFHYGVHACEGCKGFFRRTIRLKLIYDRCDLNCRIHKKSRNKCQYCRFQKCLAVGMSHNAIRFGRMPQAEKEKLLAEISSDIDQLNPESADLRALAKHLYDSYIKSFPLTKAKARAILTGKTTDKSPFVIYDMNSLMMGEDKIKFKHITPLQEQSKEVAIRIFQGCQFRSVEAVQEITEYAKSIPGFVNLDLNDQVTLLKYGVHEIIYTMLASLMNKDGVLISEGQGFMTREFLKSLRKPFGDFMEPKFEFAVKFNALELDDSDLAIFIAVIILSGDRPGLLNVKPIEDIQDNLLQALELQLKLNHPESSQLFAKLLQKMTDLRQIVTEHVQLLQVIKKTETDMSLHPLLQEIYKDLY
Sequence of Aryl hydrocarbon receptor (Homo sapiens) (P35869 whole entry, looked up): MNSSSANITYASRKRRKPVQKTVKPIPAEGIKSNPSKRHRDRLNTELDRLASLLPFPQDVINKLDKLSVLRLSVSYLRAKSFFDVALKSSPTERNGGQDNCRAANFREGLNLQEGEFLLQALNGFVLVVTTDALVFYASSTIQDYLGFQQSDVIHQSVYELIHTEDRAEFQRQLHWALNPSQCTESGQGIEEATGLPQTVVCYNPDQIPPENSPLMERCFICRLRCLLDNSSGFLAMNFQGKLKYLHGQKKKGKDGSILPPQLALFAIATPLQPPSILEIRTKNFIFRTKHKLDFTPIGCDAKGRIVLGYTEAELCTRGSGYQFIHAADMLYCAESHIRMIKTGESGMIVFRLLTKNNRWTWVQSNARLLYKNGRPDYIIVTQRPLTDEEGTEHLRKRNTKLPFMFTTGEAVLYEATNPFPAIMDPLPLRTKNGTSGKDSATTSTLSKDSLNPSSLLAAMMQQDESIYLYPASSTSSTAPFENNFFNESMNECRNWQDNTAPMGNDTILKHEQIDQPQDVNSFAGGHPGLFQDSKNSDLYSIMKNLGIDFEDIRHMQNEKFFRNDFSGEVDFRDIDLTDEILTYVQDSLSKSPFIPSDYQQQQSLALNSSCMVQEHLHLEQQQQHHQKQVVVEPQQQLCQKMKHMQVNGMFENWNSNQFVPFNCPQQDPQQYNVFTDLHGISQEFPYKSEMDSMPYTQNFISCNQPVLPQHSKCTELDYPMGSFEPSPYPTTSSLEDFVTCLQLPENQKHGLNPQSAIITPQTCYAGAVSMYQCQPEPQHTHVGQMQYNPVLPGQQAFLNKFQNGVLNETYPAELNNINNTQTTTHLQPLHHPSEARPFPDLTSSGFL

`O=[N+]([O-])c1ccc(NCCO)c(OCCO)c1`: the Potency result in assay [1], in assay [2], in assay [3], in [4], in assay [5] and in [6] was “inactive” each time. The Potency entry in [7], in assay [8], in assay [9], in [10], in assay [11] and in assay [12] was “inactive” each time. Also, the Potency entry in assay [13], in assay [14], in assay [15] and in [16] was “inactive” each time. For the same compound, in assay [17], the compound was classed as inactive.

Take `O=C(O)C1(C(=O)Nc2ccc(Cl)cc2Cl)CC1`: the Potency result in assay [18], in [19], in assay [5], in [6], in assay [7] and in assay [14] was “inactive” in each case. For the same compound, the Potency entry in assay [15] was “inactive”.

Consider `O=C1OC(CN2CCOCC2)CN1/N=C/c1ccc([N+](=O)[O-])o1` (configuration not stated), for which the Potency entry in assay [18], in assay [19], in assay [20], in assay [5], in assay [7] and in assay [8] was “inactive” throughout. Moreover, the Potency entry in [9], in assay [10], in assay [11], in assay [13], in assay [15] and in assay [16] was “inactive” each time. For the same compound, the Potency in [4] was 29.8 µM (active). Further, the outcome in assay [17] was inactive.

For the compound `CN(C)CCCN1c2ccccc2Sc2ccccc21`, the Potency result in assay [1], in assay [19], in [2], in assay [7], in assay [9] and in assay [12] was “inactive” each time. In addition, the Potency result in assay [14] and in assay [16] was “inactive” throughout. For the same compound, in assay [13], the Potency was 13.3 µM (active).

Turning to `CCCOC(C(=O)OC1CCN(C)CC1)(c1ccccc1)c1ccccc1`, the Potency result in assay [1], in assay [2], in [3], in assay [20], in assay [5] and in assay [6] was “inactive” in each case. Besides, the Potency result in [7], in assay [8], in assay [9], in assay [11], in [12] and in assay [16] was “inactive” throughout. In [19], the Potency is 29.8 µM (active).

On to `O=C(O)c1ccc(-n2nc(-c3ccccc3O)nc2-c2ccccc2O)cc1`, for which the Potency result in assay [1], in assay [19], in assay [5], in assay [6], in assay [9] and in assay [10] was “inactive” each time. Moreover, the Potency entry in assay [15] and in [16] was “inactive” throughout. Besides, in assay [17], the compound was called inactive.

`O=C1CCCCCCCCCCCC(=O)OCCO1`: the Potency entry in assay [1], in [19], in assay [2], in assay [20], in [5] and in [7] was “inactive” throughout. The Potency entry in [8], in assay [9], in assay [10], in [15] and in assay [16] was “inactive” throughout.

Turning to `Cc1ccc(N=Nc2c(O)c(C(=O)O)cc3ccccc23)c(S(=O)(=O)O)c1`, in [18], the Potency was 6.65 µM (active). Moreover, the Potency entry in assay [2], in assay [3], in assay [20], in [5], in assay [6] and in assay [7] was “inactive” throughout. The Potency entry in assay [8], in assay [9], in [10], in assay [11] and in [15] was “inactive” each time.

For the compound `O=S(c1cc(Cl)cc(Cl)c1O)c1cc(Cl)cc(Cl)c1O`, the Potency entry in assay [1] and in assay [19] was “inactive” throughout. Moreover, the Potency in [20] was 26.6 µM (active); in assay [5], 11.9 µM (active); in assay [8], 23.7 µM (active).

The record behind these values is PubChem BioAssay (Tox21).
